# Rows were chosen to be rich in hits. Some 11% of all compounds tested hit in one or more screens of this group.
# IMPase Li inh: qHTS Assay for Identifying the Cell-Membrane Permeable IMPase Inhibitors: Potentiation with Lithium. CHO-M1 cells, IP1 TR-FRET (IP-One), carbachol + lithium. Potency, µM (series often up to 59.4 µM), for the others: at the highest dose activity, negative = IMPase inhibition, most hits filed as inhibitors. 210,000 compounds, 0.35% hits. AID 1457, 2008; active = well fitted inhibition curve with a large enough effect; inconclusive = small, poorly fitted or top-dose-only effect; inactive = no such curve, though single readings can be large or run the other way;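 note: IP1 builds up when IMPase is blocked and the TR-FRET signal falls; potency is the fitted concentration of half-maximal effect; plate controls were basal vehicle for no effect and high inhibitor control for full effect; nearly all actives have a fitted effect of over 50% in size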
#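 IP1 accumulation measured by competitive TR-FRET in lysed CHO-M1 cells after 30 min compound exposure at 37C, with a small lithium addition to potentiate weak responses. Hill-equation AC50 from ratio and donor-channel data.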
# IMPase cell inh: qHTS Assay for Identifying the Cell-Membrane Permeable IMPase Inhibitors; Inositol monophosphatase 1 (Rattus norvegicus), P97697; CHO-M1 cells, IP1 accumulation, HTRF TR-FRET ratio; inhibition (IP1 accumulation), % at 46.1 µM; 120,000 tested, under 10 active; AID 901, 2007; active = well fitted curve in the direction sought with a large enough effect in the signal ratio, not every such curve was filed as active; inconclusive = small, poorly fitted or top-dose-only effect, or a change in a side signal; inactive = no such curve, though single readings can be large or run the other way; the % refers to the signal ratio;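 note: cells stimulated with carbachol in lithium chloride buffer; plate controls were DMSO basal wells for no effect and reference inhibitor wells for full effect; higher means more IMPase inhibition seen as more IP1 and lower FRET ratio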
# Target sequence (P97697 whole entry, looked up): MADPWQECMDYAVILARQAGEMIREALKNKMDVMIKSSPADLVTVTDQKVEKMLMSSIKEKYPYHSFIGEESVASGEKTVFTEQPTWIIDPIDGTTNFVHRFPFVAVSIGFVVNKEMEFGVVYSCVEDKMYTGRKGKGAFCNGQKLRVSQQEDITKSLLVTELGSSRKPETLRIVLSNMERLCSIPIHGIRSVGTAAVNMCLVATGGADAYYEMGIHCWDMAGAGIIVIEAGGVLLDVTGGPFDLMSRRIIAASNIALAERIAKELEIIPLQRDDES
#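 In this qHTS, compounds (final up to 46 uM) act on CHO-M1 cells that are then activated through the M1 receptor with carbachol, in pH 7.4 buffer containing 50 mM LiCl, for 30 min. IP1 accumulation is quantified by the IP-One immunoassay.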
# HPGD inh: qHTS Assay for Inhibitors of HPGD (15-Hydroxyprostaglandin Dehydrogenase) | 150,000 compounds, 4.3% hits | 15-hydroxyprostaglandin dehydrogenase [NAD(+)] (Homo sapiens), P15428 | Potency, µM, for the others: at the highest dose activity change, negative = inhibition, most hits filed as inhibitors | purified HPGD, NADH fluorescence kinetic, PGE2 substrate; note: potency is the fitted concentration of half-maximal effect
# Target sequence (P15428 whole entry, looked up): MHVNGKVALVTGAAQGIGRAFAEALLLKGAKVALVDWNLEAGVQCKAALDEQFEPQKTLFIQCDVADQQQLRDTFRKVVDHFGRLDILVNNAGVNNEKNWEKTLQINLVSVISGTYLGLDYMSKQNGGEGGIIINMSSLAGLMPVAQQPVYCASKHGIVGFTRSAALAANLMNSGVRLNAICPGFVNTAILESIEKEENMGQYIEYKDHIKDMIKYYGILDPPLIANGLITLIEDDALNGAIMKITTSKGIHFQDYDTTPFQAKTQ
#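 20 nM HPGD preincubated 15 min at room temperature with compound in 50 mM Tris-HCl pH 8, 0.01% Tween 20. Started with 1 mM NAD+ and 30 uM prostaglandin E2; NADH fluorescence (360/450 nm) read 5 times over 30-s intervals, last minus first.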
# ALDH1A1 inh: qHTS Assay for Inhibitors of Aldehyde Dehydrogenase 1 (ALDH1A1). Aldehyde dehydrogenase 1A1 (Homo sapiens), P00352. Purified ALDH1A1, NADH fluorescence, propionaldehyde substrate. Potency, µM (top dose mostly 75.3 µM), inactives show at the top dose activity, negative = inhibition, actives largely listed as inhibitors. 220,000 compounds, 7.3% hits;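 note: potency is the fitted concentration of half-maximal effect; plate controls were no enzyme wells and a reference inhibitor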
# PNC assembly inh: High Content Assay for Compounds that inhibit the Assembly of the Perinucleolar Compartment; AID 2417, 2010; activity change (PNC), negative = inhibition, % at 10 µM; PC3M PTB-GFP, PNC prevalence imaging, 16 h; hits give low values; 140,000 compounds, 3.1% hits;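 active = readout at or below -70, meaning at least 70% loss of cells showing the perinucleolar compartment, a nuclear body marking cancer cells; inconclusive = readout between -30 and a set limit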;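 note: plate controls were DMSO wells for no effect and camptothecin positive control wells for full effect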
#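 Read-out is percentage of cells bearing a perinucleolar compartment, from automated 20x imaging of fixed, Hoechst-stained PC3M PTB-GFP cells. Cells were seeded 4 h, then exposed 16 h to compound (23 nl of library stock) in duplicate plates.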
# Active calls of the source: *; ? = inconclusive; nt = no result shown; [ ] = dose if it differs, or a comment. Unless noted, calls come from the whole dose curve; as a rule, active = well fitted inhibition curve with a large enough effect (not every such curve was filed as active); inconclusive = small, poorly fitted or top-dose-only effect, or another doubt; inactive = no such curve, though single readings can be large or run the other way. Unless noted, % is set by controls: 0 for no effect and ±100 for the full control effect.
SMILES,IMPase Li inh,IMPase cell inh,HPGD inh,ALDH1A1 inh,PNC assembly inh
O=C(O)C[C@@H]1CCCc2ccccc2[C@H]1O,nt,-2,nt,nt,nt
O=[N+]([O-])c1cc([N+](=O)[O-])c(N2CCCCCC2)cc1NCCO,2%[38.3 µM],-9,-10%,2.2µM*,96
O=C(CSc1ccc(-c2ccccn2)nn1)c1ccc([N+](=O)[O-])cc1,20%,nt,nt,1µM*,nt
CCOc1cc(C(=O)CCC(=O)OCC(=O)N2c3ccccc3NC(=O)C2(C)C)ccc1O,42%[38.3 µM],-3,-10%,14µM*,-21
Cn1c(C(=O)N2CCN(c3ncccn3)CC2)cc2c(=O)n(C)c3ccccc3c21,-1%[38.3 µM],4,-17%,-6%,?
O=C1CCCC2=C1C(c1ccccc1)NC(=S)N2 (stereo not given),-1%,nt,nt,?,nt
COc1cc(NC(=O)c2cccc(Br)c2)nc(OC)n1,6%,nt,nt,?,nt
CC(C)CC(=O)c1c[nH]c(C(=O)NCC2CCCO2)c1 (stereo not given),-8%[38.3 µM],-1,20µM*,?,-4
COc1ccc(-c2csc(NC(=O)CN3C(=O)CCC3=O)n2)cc1,6%,nt,nt,12%,nt
COc1ccc(N=C2NC(=O)/C(=C\c3ccco3)S2)cc1,8%,nt,nt,?,nt
COc1ccc(-n2c(CNC(=O)c3ccc(S(=O)(=O)N4CCCC4)cc3)n[nH]c2=S)cc1,-6%[38.3 µM],7,-7%,10µM*,?
CCN(c1cccc(C)c1)S(=O)(=O)c1ccc(OC)c([N+](=O)[O-])c1,8%,nt,nt,25µM*,nt
O=C(COC(=O)c1cc(-c2ccccc2Cl)nc2ccccc12)Nc1ncc(C(F)(F)F)cc1Cl,10µM*,?,-19%,15%,-1
Cc1cccc(NC(=O)CSc2nc(N)cc(N)n2)c1,1%,6,-13%,6%,-28
Fc1ccc(Nc2ncncc2-c2ccoc2)cc1,2%,nt,nt,?,nt
CCCCC/C=C\C/C=C\C/C=C\CCCCC(=O)NCCCC(=O)O,-3%,nt,0%,-1%,nt
COc1ccc(/C=C/C(=O)N2CCCc3ccccc32)cc1,9%,nt,11µM*,?,?
COc1ccc(CCNC(=O)C(=O)c2c[nH]c3ccccc23)cc1,25%,nt,nt,11%,nt
CCOC(=O)c1ccc(NCC(O)COc2ccccc2)cc1 (stereo not given),7%,5,-4%,5%,-119*
CC(C)c1nnc(NC(=O)C2CCN(c3cnccn3)CC2)s1,6%,3,-5%,32µM*,24
Cc1cc(CN2CCCCC2)c(O)c(CN2CCCCC2)c1,19%,nt,-10%,0%[13.5 µM],nt
COc1ccc(NC(=O)CSc2nc3ccccc3c(=O)n2CCCN2CCCCC2)c(OC)c1,43%[38.3 µM],8,-8%,10µM*,21
CCOC(=O)/C(=C/C1=CC(=C/N(C)C)/C(=O)O1)C(C)=O,nt,nt,nt,-6%,nt
CCO[C@H]1OC(C(=O)N2CCN(Cc3ccccc3)CC2)=C[C@@H](c2ccc(C(F)(F)F)cc2)[C@@H]1CCCO,-10%,nt,nt,4.5µM*,nt
COc1ccc(C/C(=N\O)c2ccc(OC)cc2)cc1,3%[38.3 µM],-10,-27%,4%,?
SMILES,IMPase Li inh,IMPase cell inh,HPGD inh,ALDH1A1 inh,PNC assembly inh
Cc1ccc(CN2CCNC(=O)C2CC(=O)NCCCn2ncc3ccccc32)o1 (stereo not given),5%,nt,nt,-10%,nt
C=CCOc1c(Cl)cc(CNc2nccs2)cc1OC,5%,nt,nt,13µM*,nt
Cc1ccc(C(C[N+](=O)[O-])c2c(-c3ccccc3O)[nH][nH]c2=O)cc1 (stereo not given),2%,nt,-24%,20µM*,47
CCC1(C)Cc2nc3[nH]c(=S)n(-c4ccc(C)cc4)c(=O)c3cc2CO1 (stereo not given),8.9µM*,8,-16%,?,-15
CCNc1ccc(Br)cc(C(=O)/C=C/c2ccc(Cl)cc2Cl)c1=O,16%,-2,22µM*,?,-100*
Cc1ccc(-n2cc(CN3CCN(c4ccccn4)CC3)c(-c3ccc(F)cc3)n2)cc1,10%,nt,nt,2%,nt
COc1cc2c(cc1OC)C(Nc1ccccc1)=NC(C)(C)C2,6%,5,-9%,5%,4
O=C(C1CCC(=O)N1Cc1ccccc1Cl)N1CCN(c2cccc(Cl)c2)CC1 (stereo not given),11%[38.3 µM],1,3%,0%,-12
O=C(/C=C/c1ccco1)NC(=S)Nc1ccccc1N1CCCC1,-11%,nt,nt,0%,nt
COc1ccc(C)cc1-n1nnnc1SCC(=O)c1ccc2c(c1)OCCO2,10%[38.3 µM],4,-13%,11µM*,22
CNS(=O)(=O)c1cc(NC(C)=O)c(C)cc1C,0%,nt,-1%,7%,?
O=C1c2ccccc2C(Nc2ccc(Cl)cn2)N1Cc1ccccc1 (stereo not given),4%[38.3 µM],-1,-21%,13µM*,-12
COc1ccc(Cl)cc1NS(=O)(=O)c1ccc(OC)c(OC)c1,20%,-11,-17%,13µM*,1
CC1(C)Cc2c(sc(NC(=O)C3CC(Cl)=CCC3C(=O)O)c2C#N)CO1 (stereo not given),-2%,nt,nt,?,nt
Cc1ccc(S(=O)(=O)NNC(=S)Nc2ccccc2)cc1,20%[38.3 µM],1,11µM*,7.5µM*,35
CCc1nnc(NC(=O)C2CCN(S(=O)(=O)Cc3ccccc3)CC2)s1,-2%,-7,-8%,-1%,-100*
COc1cc(NC(=O)c2cc(Cl)c(OC)c(Cl)c2)ccc1NC(=O)c1cc2ccccc2o1,nt,-12,nt,nt,nt
CCCCCN(C(=O)NC(=O)Nc1ccccc1C)S(=O)(=O)c1ccccc1,5%,9,7%,-12%,-3

# Source: PubChem (National Center for Advancing Translational Sciences (NCATS))
